ANO1 activ – mouse TMEM16A channel activation, primary screen | B-score at 10 µM | HEK293 TMEM16A/YFP-H148Q/I152L, iodide quench fluorescence; stronger effect = lower value | 0.3% of 340,000 active | Q8BHY3;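 active means fluorescence-ratio B-score plate-corrected deviation score at least 3 library SD below zero, with starting fluorescence score within 5 deviations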;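 further: channel opened by trigger with iodide after compound preincubation; score built on the fluorescence ratio of max minus min over baseline; more negative score means more quench and so TMEM16A activation or potentiation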
Target sequence (Q8BHY3 whole entry, looked up): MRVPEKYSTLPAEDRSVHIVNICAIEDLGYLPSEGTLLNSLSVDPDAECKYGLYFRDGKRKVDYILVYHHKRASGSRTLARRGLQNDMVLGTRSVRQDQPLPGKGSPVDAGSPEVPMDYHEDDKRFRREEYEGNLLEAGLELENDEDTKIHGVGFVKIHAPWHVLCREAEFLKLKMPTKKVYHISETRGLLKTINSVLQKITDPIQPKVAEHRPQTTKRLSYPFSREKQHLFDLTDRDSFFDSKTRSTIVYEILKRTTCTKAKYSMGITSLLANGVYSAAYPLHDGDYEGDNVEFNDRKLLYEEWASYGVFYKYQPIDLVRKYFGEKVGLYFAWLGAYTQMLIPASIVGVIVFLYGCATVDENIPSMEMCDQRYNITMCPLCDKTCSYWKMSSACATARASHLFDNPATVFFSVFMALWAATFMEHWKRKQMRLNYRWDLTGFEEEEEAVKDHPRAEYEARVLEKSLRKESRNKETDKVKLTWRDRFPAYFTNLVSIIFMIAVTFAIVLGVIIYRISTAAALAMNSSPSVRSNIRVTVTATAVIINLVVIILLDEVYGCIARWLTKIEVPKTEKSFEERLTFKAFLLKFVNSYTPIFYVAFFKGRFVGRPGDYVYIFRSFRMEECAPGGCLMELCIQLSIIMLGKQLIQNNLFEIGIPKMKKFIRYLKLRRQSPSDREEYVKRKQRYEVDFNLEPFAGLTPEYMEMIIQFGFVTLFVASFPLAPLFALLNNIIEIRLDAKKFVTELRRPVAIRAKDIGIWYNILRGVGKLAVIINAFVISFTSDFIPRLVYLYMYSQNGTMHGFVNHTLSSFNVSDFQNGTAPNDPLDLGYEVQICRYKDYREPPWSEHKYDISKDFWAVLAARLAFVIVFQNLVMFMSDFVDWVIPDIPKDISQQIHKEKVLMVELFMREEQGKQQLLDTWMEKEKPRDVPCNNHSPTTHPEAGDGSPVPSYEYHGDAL
Kir21 inh – blocks the mouse Kir2.1 inward-rectifier potassium channel. B-score at 10 µM. 0.85% of 310,000 active. HEK293-Kir2.1, FluxOR thallium flux fluorescence; stronger effect = lower value. P35561. AID 1672;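 active means fluorescence ratio B-score at or below minus 3 SD of library scores, with starting-brightness B-score within 2 SD, cut at about -4.2 in these data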;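 further: channel flux triggered by added potassium and thallium sulfate stimulus; B-score of peak minus minimum fluorescence over baseline after thallium stimulus; more negative B-score means stronger Kir2.1 block with less thallium influx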
Rce1 inh – yeast Ras-converting enzyme inhibition. Q03530. yeast membranes, quenched prenylated peptide cleavage fluorescence. calls only. 0.27% of 290,000 active;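 active means fall in fluorescence gain of 50% or more versus controls, with final raw signal at or below 3038400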
ANO1 block – inhibitors of mouse TMEM16A calcium-activated chloride channel; HEK293 TMEM16A/YFP iodide influx fluorescence, ionomycin; normalized B-score (activity score, 25-100; higher = stronger inhibition) at 10 µM; 1.2% of 310,000 active; AID 588511;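 active means ratio plate-corrected score three or more library SD toward inhibition, starting fluorescence score within five deviations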;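 further: score derived from kinetic fluorescence span divided by baseline fluorescence per well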
CHT block – inhibits the human high affinity choline transporter; Q9GZV3; CHT-expressing cells, membrane potential dye, choline response; stronger effect = lower value; B-score at 10 µM; 0.86% of 310,000 active;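 active means B-score over 3 SD under the library average, and starting fluorescence ratio not unusually high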;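 further: choline stimulus applied at its EC90 after an EC20 pre-addition; B-score computed on integrated fluorescence ratio after choline addition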
CHT allo act – human CHT allosteric activation; Q9GZV3; 0.49% of 310,000 active; B-score at 10 µM; AID 488977; CHT-expressing cells, membrane potential dye, choline EC20; stronger effect = higher value; LV-AA mutant CHT in HEK293 cells;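 active means initial fluorescence not abnormally high and integrated response B-score, plate-corrected, over 3 SD above library mean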
Hits are given with their value; – = inactive; · = not tested or not shown; + = active, no number. The list is not random: actives were taken first. Their share in the collection is about 3.2%.

SMILES | ANO1 activ | Kir21 inh | Rce1 inh | ANO1 block | CHT block | CHT allo act
COc1ccc(NC(=O)C(Cl)=C(Cl)Cl)cn1 | – | – | – | · | · | ·
CCCCN(C(=O)c1c(CC)noc1C)c1c(N)n(CCCC)c(=O)[nH]c1=O | – | – | · | – | – | –
Cc1noc(C)c1S(=O)(=O)Nc1ccccc1Cl | – | – | – | – | – | –
CCOC(=O)C1CCN(C(=O)c2ccc3c(c2)NC(=O)/C(=C/c2ccccc2)S3)CC1 | -50.5 | – | – | – | – | –
Cc1ccn2c(NC(=O)C(C)(C)Oc3ccc(Cl)cc3)c(-c3cccs3)nc2c1 | – | – | – | – | -7.9 | –
Cc1nc2ncnn2c(N2CCN(C(c3ccccc3)c3ccccc3)CC2)c1C | – | – | – | – | – | –
CC(C)Oc1ccc(Cl)cc1Nc1nc(NCCO)nc(N2CCCC2)n1 | – | – | – | – | – | –
COC(=O)C1=C(C)N(Cc2ccccc2)C(=NCC(C)C)N[C@H]1c1cccc(F)c1 | – | · | · | · | · | ·
COc1ccc(CNC(=O)c2c(N)n(CCCN3CCOCC3)c3nc4ccccc4nc23)cc1 | – | – | + | – | – | –
COc1ccc(Cc2nc3ccc(C(=O)NC(C)Cc4ncccc4C)cc3o2)cc1OC (stereo not drawn) | – | – | · | – | – | –
COC(=O)/C=C1\OC(c2ccccc2)=CC1=O | · | -10.4 | – | – | – | –
COc1ccc(Cc2nnc(NC(=O)c3ccccc3C)s2)cc1 | – | – | – | – | – | –
C=CCn1c(=N)n(CC(O)COc2ccccc2OC)c2ccccc21 (stereo not drawn) | – | – | – | – | – | –
CCn1c(SCC(=O)Nc2nccs2)nnc1-c1ccccc1 | – | – | – | – | – | –
Cc1ccc(NC(=O)CN(c2ccccc2)S(=O)(=O)N(C)C)cc1 | – | – | – | – | – | –
COc1ccc(-n2c(C)c(C(C)=O)c(C(C)=O)c2C)cc1 | – | – | – | – | – | –
N#Cc1c(Cl)nsc1NC(=O)c1ccccc1 | – | – | – | 100 | – | –
O=C(NCCS(=O)(=O)N1CCCCC1)c1ccccc1 | – | – | – | – | – | –
CCOC(=O)C1CCCN(c2nc(C)nc3c2oc2ccccc23)C1 (stereo not drawn) | – | – | – | 25 | – | –
C[C@@H]1NC(=O)N(c2ccc(F)cc2)C1=O | – | – | – | – | – | –
CC(C)(CNC(=S)NCCc1ccccc1)CNC(=S)NCCc1ccccc1 | – | – | · | · | · | ·
Cc1ccccc1OCc1nnc(SCC(=O)NCc2ccccc2)n1C | – | – | – | – | – | –
O=C(O)/C=C/c1ccc(S(=O)(=O)Nc2ccccc2C(=O)Nc2ccc(F)cc2)cc1 | – | – | – | – | – | –
CCCCc1ccc(NC(=S)NCc2cccc(OC)c2)cc1 | – | – | – | 100 | – | –
O=C(N/N=C/c1cn(Cc2ccccc2)c2ccccc12)c1cc(O)cc(O)c1 | – | – | + | – | – | –
SMILES | ANO1 activ | Kir21 inh | Rce1 inh | ANO1 block | CHT block | CHT allo act
Cc1nnc2c(-c3ccccc3)nc3ccccc3n12 | -16 | – | – | – | – | –
Cc1cccc(C)c1OCC(O)CN1CCC(CN2C(=O)c3cccc4cccc(c34)C2=O)CC1 (stereo not drawn) | – | – | – | – | -6.3 | –
COc1ccc(NC(=O)c2cccc(S(=O)(=O)Nc3ccc(Br)cc3)c2)cn1 | – | – | – | 25 | – | –
CCc1ccccc1NS(=O)(=O)c1cccc2nsnc12 | – | -5.4 | – | – | – | –
CSc1nc2ccc(NS(=O)(=O)c3ccc(Br)s3)cc2s1 | – | – | – | 25 | – | –
c1ccc(CCNc2ccnc3cc4ccccc4cc23)cc1 | – | -7.2 | + | · | · | ·
COc1ccc(OC)c(Nc2c3ccccc3nc3ccccc23)c1 | – | -4.6 | – | – | – | –
O=C(NCCCN1CCOCC1)c1cc(-c2ccccc2)nc2ccccc12 | – | – | – | – | – | –
COc1ccc(N=C2SC(CC(=O)Nc3ccccc3)C(=O)N2Cc2ccccn2)cc1 (stereo not drawn) | -5.75 | – | – | – | – | –
COc1ccc(N2CCN(C3CCCN(Cc4cccc(OC)c4)C3)CC2)cc1 (stereo not drawn) | – | – | – | – | – | –
CCC(C)(C)c1ccc(OCCCC[n+]2cccc(C)c2)c(C(C)(C)CC)c1 | – | -6.38 | + | · | · | ·
CN(C)CCSc1nc(N)c2c3c(sc2n1)CN(C)CC3 | – | – | – | – | -8 | –
Cc1nc2ccccc2n1S(=O)(=O)c1ccc(F)cc1 | – | – | – | – | – | –
CC(=O)c1cn(CC(=O)NCC2CCCO2)c2ccccc12 (stereo not drawn) | -4.8 | – | – | – | – | –
COc1ccc(NS(=O)(=O)c2c(C)cc(C)cc2C)cc1 | – | – | + | – | – | –
CNC(=S)N/N=C/c1cn(Cc2c(F)cccc2Cl)c2ccccc12 | – | – | + | – | – | –
Cc1ccc(-c2nn(-c3cc(N4CCNCC4)ccc3[N+](=O)[O-])c(=O)c3ccccc23)cc1 | – | -4.2 | – | – | – | –
O=C(c1cccc(S(=O)(=O)N2CCN(c3ccccc3)CC2)c1)N1CCCC(C(F)(F)F)C1 (stereo not drawn) | – | – | – | 25 | – | –
CC(NC(=O)c1cn(C(C)c2ccccc2F)nn1)c1ccncc1 (stereo not drawn) | – | – | – | – | – | –
Cc1nn(-c2ccccc2)c(C)c1/C=N/n1c(-c2ccncc2)n[nH]c1=S | – | – | – | – | – | –
CCCCNCCOCCOc1ccccc1-c1ccccc1 | – | -10 | – | – | – | –
CC(=O)N1CCN(C(=O)CCC(=O)O)CC1 | – | – | – | – | – | –
COc1cccc(NC(=O)C(C)Sc2nnc(C3CC3)n2C2CC2)c1 (stereo not drawn) | -32 | · | · | · | · | ·
CCCn1c(C(=O)OC)cc2c1ccn2-c1ccc(F)cc1 | – | – | – | – | – | –
CNC(=O)/C(C#N)=C/c1cccc(Oc2ccccc2)c1 | – | -5.1 | – | – | – | –
CCOC(=O)c1cc2c(=O)n3ccccc3nc2n(CCCOC)c1=NC(C)=O | – | · | · | – | – | 13
Cc1ccccc1OCC(O)Cn1c(=N)n(Cc2ccccc2)c2ccccc21 (stereo not drawn) | – | -12 | – | – | – | –
Cc1ccc(CN2C(=O)C(C)Nc3ncnc(N4CCN(c5ccccn5)CC4)c32)cc1 (stereo not drawn) | – | – | – | – | – | –
COc1cc(/C=C2\SC(=S)N(C(Cc3ccccc3)C(=O)O)C2=O)ccc1O (stereo not drawn) | – | -4.5 | – | – | – | –
